{
  "source": "PubChem BioAssay (NCATS)",
  "key": {"[1]": {"molecular_target": "Glutathione peroxidase 1 (Homo sapiens) (UniProt P07203)", "sequence (P07203 whole entry, looked up)": "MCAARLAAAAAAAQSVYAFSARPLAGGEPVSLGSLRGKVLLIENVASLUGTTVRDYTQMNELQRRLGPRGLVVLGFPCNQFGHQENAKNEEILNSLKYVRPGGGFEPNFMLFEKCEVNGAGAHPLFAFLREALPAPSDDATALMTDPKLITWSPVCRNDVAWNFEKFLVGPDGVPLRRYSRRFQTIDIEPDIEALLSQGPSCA", "assay": "Primary qHTS Assay for Inhibitors of Recombinant Selenoprotein Glutathione Peroxidase 1 (GPX1) (AID 1845191); also: nearly all actives have a fitted effect of over 65% in size", "in_short": "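GR-coupled readout: NADPH consumption tracked by fluorescence, ex 340/em 450 nm, at t=0 and after 15 min at RT. Final mix 10 nM GPX1, 1 mM GSH, 0.5 mM CHP, 0.5 mM NADPH, 100 nM GR, 0.01% BSA, following 30 min enzyme–compound preincubation.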"}, "[2]": {"molecular_target": "Phospholipid hydroperoxide glutathione peroxidase GPX4 (Homo sapiens) (UniProt P36969)", "sequence (P36969 whole entry, looked up)": "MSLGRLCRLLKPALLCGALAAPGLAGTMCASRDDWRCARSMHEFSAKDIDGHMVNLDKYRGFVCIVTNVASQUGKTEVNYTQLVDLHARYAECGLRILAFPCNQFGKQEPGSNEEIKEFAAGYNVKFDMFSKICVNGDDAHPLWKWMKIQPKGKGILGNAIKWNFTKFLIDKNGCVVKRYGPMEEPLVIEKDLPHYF", "assay": "Primary qHTS Assay for Inhibitors of Recombinant Selenoprotein Glutathione Peroxidase 4 (GPX4) (AID 1845192); also: nearly all actives have a fitted effect of over 65% in size; as to activity change, negative = inhibition: series mostly up to about 50 µM", "in_short": "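Steps: GPX4 plus compound, 30 min RT; add GR/GSH/NADPH master mix; start with cumene hydroperoxide; read 340/450 nm fluorescence at 0 and 15 min. Finals were 200 nM GPX4, 1 mM GSH, 0.5 mM CHP, 0.5 mM NADPH, 100 nM GR.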"}, "[3]": {"molecular_target": "Luciferin 4-monooxygenase (Photinus pyralis) (UniProt P08659)", "assay": "Primary firefly luciferase (FLuc) qHTS assay for identification of artifact compounds. (AID 1845220); also: nearly all actives have a fitted effect of over 60% in size; as to activity change, negative = inhibition: series mostly up to about 54 µM", "in_short": "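Titrated compounds were incubated 15 min at RT, protected from light, with luciferin and ATP at 10 uM; reaction started with 10 nM FLuc, luminescence imaged at 5 min, and concentration-response fitted by Hill equation.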"}, "[4]": {"assay": "Primary fluorescence-based thiol-reactive (MSTI) qHTS assay for identification of artifact compounds. (AID 1845221); also: nearly all actives have a fitted effect of over 65% in size; also: potency is read from the fitted curve at half-maximal effect;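 as to activity change, negative = thiol reactive: series mostly up to about 54 µM; thiol-reactive compounds lower the probe fluorescence signal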", "in_short": "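In PBS pH 7.4 with 2% DMSO, each compound met 4 uM MSTI for one hour at ambient temperature, shielded from light, before fluorescence detection.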"}, "[5]": {"system": "Nanoluciferase (engineered Oplophorus gracilirostris luciferase)", "assay": "Primary Nanoluciferase (NLuc) qHTS assay for identification of artifact compounds. (AID 1845222);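 also: NLuc secreted into diluted conditioned medium of S16 cells; series mostly up to about 54 µM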", "in_short": "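qHTS format, against NLuc in S16 cell-conditioned medium. Nano-Glo substrate 1:100 was added after 15 min at room temperature. Luminescence was taken after a further 5 min.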"}},
  "note": "Results filed as inconclusive are left out. Entries that show only a call come without a potency. Active and inactive are the calls of the source. Calls follow the shape of the dose curve; as a rule, active = well fitted curve in the direction sought with a large enough effect; inconclusive = small, poorly fitted or top-dose-only effect, or another doubt; inactive = no such curve, though single readings can be large; an effect the other way counts as inactive or inconclusive.",
  "data": [
    {"smiles": "CC1=CC(=O)CC(C)(C)C1CCC(C)OC1OC(COC(=O)c2cc(O)c(O)c(O)c2)C(O)C(O)C1O", "note": "(stereo not given)", "values": [
      {"measurement": "Potency", "setting": "[1]", "result": "inactive"},
      {"measurement": "Potency", "setting": "[2]", "result": "inactive"},
      {"measurement": "Potency", "setting": "[3]", "result": "inactive"},
      {"measurement": "Potency", "setting": "[4]", "result": "1.16 µM (active)"},
      {"measurement": "Potency", "setting": "[5]", "result": "inactive"}
    ]},
    {"smiles": "COc1cc(C/C(=C/NC(C)=O)N(CC(=O)Cc2ccccc2)C(C)=O)cc2c1OCO2", "values": [
      {"measurement": "Potency", "setting": "[1]", "result": "inactive"},
      {"measurement": "Potency", "setting": "[2]", "result": "inactive"},
      {"measurement": "Potency", "setting": "[3]", "result": "inactive"},
      {"measurement": "Potency", "setting": "[4]", "result": "inactive"},
      {"measurement": "Potency", "setting": "[5]", "result": "inactive"}
    ]},
    {"smiles": "C=C1CC23CCC4[C@@](C)(CCC[C@@]4(C)C(=O)O)C2CCC1C3", "note": "(stereo not given in full)", "values": [
      {"measurement": "Potency", "setting": "[1]", "result": "inactive"},
      {"measurement": "Potency", "setting": "[2]", "result": "inactive"},
      {"measurement": "Potency", "setting": "[3]", "result": "inactive"},
      {"measurement": "Potency", "setting": "[4]", "result": "inactive"},
      {"measurement": "Potency", "setting": "[5]", "result": "inactive"}
    ]},
    {"smiles": "C[C@@H]1O[C@@H](O[C@H]2[C@H](OC(=O)C34CCC5(C)C(=CCC6C7(C)CC(O)C(O[C@@H]8O[C@H](C(=O)O)[C@@H](O)[C@H](O)[C@H]8O)C(C)(C(=O)O)C7CCC65C)C3CC(C)(C)CC4O)O[C@H](C)[C@@H](O)[C@@H]2O)[C@H](O)[C@@H](O[C@@H]2OC[C@](O)(CO)[C@H]2O[C@@H]2O[C@H](CO)[C@@H](O)[C@H](O)[C@H]2O)[C@H]1O", "note": "(stereo not given in full)", "values": [
      {"measurement": "activity, negative = inhibition", "setting": "[1]", "result": "-10.2% [at 9.52 µM] (inactive)"},
      {"measurement": "activity change, negative = inhibition", "setting": "[2]", "result": "-4.3% [at 9.73 µM] (inactive)"},
      {"measurement": "activity change, negative = inhibition", "setting": "[3]", "result": "-0.148% [at 11.6 µM] (inactive)"},
      {"measurement": "activity change, negative = thiol reactive", "setting": "[4]", "result": "44.4% [at 11.5 µM] (inactive)"},
      {"measurement": "activity, negative = inhibition", "setting": "[5]", "result": "0% [at 11.6 µM] (inactive)"}
    ]},
    {"smiles": "C=C1CC2(C(=O)O)CC1CCC2C1(C)CCCC2(C)C(=O)OC(O)C21", "note": "(stereo not given)", "values": [
      {"measurement": "Potency", "setting": "[1]", "result": "inactive"},
      {"measurement": "Potency", "setting": "[2]", "result": "inactive"},
      {"measurement": "Potency", "setting": "[3]", "result": "inactive"},
      {"measurement": "Potency", "setting": "[4]", "result": "inactive"},
      {"measurement": "Potency", "setting": "[5]", "result": "inactive"}
    ]},
    {"smiles": "CCC[C@@H]1C[C@@H](C(=O)N[C@@H]([C@H]2O[C@H](SC)[C@H](OP(=O)(O)O)[C@@H](O)[C@H]2O)[C@H](C)Cl)N(C)C1", "values": [
      {"measurement": "Potency", "setting": "[1]", "result": "inactive"},
      {"measurement": "Potency", "setting": "[2]", "result": "inactive"},
      {"measurement": "Potency", "setting": "[3]", "result": "inactive"},
      {"measurement": "Potency", "setting": "[4]", "result": "inactive"},
      {"measurement": "Potency", "setting": "[5]", "result": "inactive"}
    ]}
  ]
}
